Bioassay records deposited in PubChem by several laboratories.
BaF3 parental: parental Ba/F3 viability inhibition as JAK2V617F counter-screen. CellTiter-Glo ATP luminescence. inhibition, % at 5.6 µM. 1.1% of 220,000 active. AID 1486;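 active = inhibition above a per-campaign cutoff, the mean inhibition of all tested compounds plus 3 SD, cut at about 27% in these data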;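 also: 0% = DMSO wells and 100% = JAK Inhibitor I control wells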
Ba/F3 V617F tox: reduce viability of Ba/F3 cells dependent on JAK2V617F | Ba/F3 EpoR-JAK2V617F viability, ATP luminescence | inhibition, % at 5.6 µM | 1.1% of 220,000 active | AID 1446;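 active = inhibition above the campaign mean plus 3 SD over all tested compounds, cut at about 24% in these data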;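 also: cytokine-independent growth of Ba/F3 cells driven by EpoR plus mutant JAK2; 0% = DMSO-treated cells and 100% = JAK inhibitor I control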
aSyn 5UTR inh: MLPCN primary screen, SNCA 5' untranslated region. alpha-synuclein 5'UTR reporter, inhibitor activity. inhibition, % (tested at 7.5 µM). 0.82% of 300,000 active. AID 1813; in the data active = inhibition above about 60%; inconclusive = no clear call, values can overlap the other calls;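 also: H4 neuroglioblastoma cells stably carrying SNCA 5'UTR luciferase fusion; 0% = DMSO wells and 100% = positive control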
IEC-6 tox: kills IEC-6 intestinal cells in KLF5 counter-screen | IEC-6 cytotoxicity, luminescence viability | inhibition, % at 5 µM | 0.78% of 290,000 active;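 also: 0% = plate median of test compound wells and 100% = cytotoxic reference compound wells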
APP transl inh: APP translation inhibition; SH-SY5Y APP 5'UTR-luciferase reporter, luminescence; AID 1285; 0.82% of 190,000 active; inhibition, % at 2 µM;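 active = inhibition above a set limit, derived from the sample mean plus 3 SD, cut at about 45% in these data; inconclusive = one replicate passes the limit while the other fails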
KLF5 inh: inhibitors of KLF5 expression. DLD-1 KLF5 promoter-luciferase reporter, luminescence. inhibition, % at 5 µM. 0.23% of 290,000 active. AID 1700;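 active = inhibition above a per-plate limit of that plate's mean compound inhibition plus 3 SD, cut at about 60% in these data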;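 also: 0% = DMSO wells and 100% = LY294002 at 200 µM; higher means less KLF5 promoter-driven luciferase light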
IEC-6 tox confirm: IEC-6 cytotoxicity, confirmation assay. shares compounds with IEC-6 tox. IEC-6 rat intestinal epithelial viability, luminescence. inhibition, % at 5 µM. 63% of 1,900 active. AID 1907;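 also: 0% = vehicle and 100% = reference cytotoxic drug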
* = called active by the depositor. Compounds with a hit are over-represented: about 2.1% of the library has one in this group of screens. Rule as the data show it, unless noted: active = inhibition above about 22%; inactive = the rest.

What do the screens show for `O=[N+]([O-])/C=C/c1c(OCc2ccccc2)ccc2ccccc12`?
BaF3 parental: 7; Ba/F3 V617F tox: -6; aSyn 5UTR inh: -5; IEC-6 tox: 5; APP transl inh: -9; KLF5 inh: 5

What do the screens show for `CCOC(=O)N1CCN(C(=O)c2ccccc2-c2ccccc2)CC1`?
BaF3 parental: 47*; Ba/F3 V617F tox: 53*; aSyn 5UTR inh: -34; IEC-6 tox: 40*; APP transl inh: 39; KLF5 inh: 38; IEC-6 tox confirm: 35*

How did O=C(CN1CCCCC1)N=Nc1c(O)[nH]c2ccccc12 do in these assays?
BaF3 parental: 8; Ba/F3 V617F tox: 3; aSyn 5UTR inh: -24; IEC-6 tox: -1; APP transl inh: -2; KLF5 inh: -23

What do the screens show for `COc1ccc2ccccc2c1/C=N/NC(=O)c1cccc(Br)c1`?
BaF3 parental: 5; Ba/F3 V617F tox: 2; aSyn 5UTR inh: -22; IEC-6 tox: 7; APP transl inh: -5; KLF5 inh: 12

Results for O=[N+]([O-])c1ccc(/C=C/c2ccc3ccccc3n2)cc1 ?
BaF3 parental: 9; Ba/F3 V617F tox: 1; aSyn 5UTR inh: 46; IEC-6 tox: 88*; APP transl inh: -165; KLF5 inh: -95; IEC-6 tox confirm: 67*

Results for COc1ccc(S(=O)(=O)NCc2cccnc2)cc1NC(=O)c1ccc(Cl)cc1 ?
aSyn 5UTR inh: 0

What do the screens show for `NNC(=S)NCc1ccc2c(c1)OCO2`?
BaF3 parental: 7; Ba/F3 V617F tox: 1; aSyn 5UTR inh: -25; IEC-6 tox: -2; APP transl inh: -16; KLF5 inh: -34

Results for N#CC1=C2SCC(O)(c3ccccc3)N2C(=O)CC1c1ccccc1 (stereo unspecified) ?
BaF3 parental: 79*; Ba/F3 V617F tox: 82*; aSyn 5UTR inh: -16; IEC-6 tox: 77*; APP transl inh: 92*; KLF5 inh: 56; IEC-6 tox confirm: 60*

What do the screens show for `COc1ccc(NS(=O)(=O)c2ccc(-c3cnc(C4CC4)o3)cc2)cc1OC`?
aSyn 5UTR inh: 41; IEC-6 tox: 50*; KLF5 inh: 36; IEC-6 tox confirm: 39*

Results for N#CC1=C(N)Oc2cc3ccccc3cc2C1c1cccs1 (stereo unspecified) ?
BaF3 parental: 4; Ba/F3 V617F tox: -1; aSyn 5UTR inh: -21; IEC-6 tox: 7; APP transl inh: -18; KLF5 inh: -2

Results for CCOc1ccc(N2C(=O)CC(NC3CCN(C(=O)c4cccs4)CC3)C2=O)cc1 (stereo unspecified) ?
aSyn 5UTR inh: -14; IEC-6 tox: 2; KLF5 inh: -1

How did COc1ccccc1C(=O)Nc1c[nH]c(=O)[nH]c1=O do in these assays?
aSyn 5UTR inh: 8; IEC-6 tox: 5; KLF5 inh: -9

Results for Cc1nnc(N/N=C/c2c(Cl)cccc2Cl)n1N ?
BaF3 parental: 0; Ba/F3 V617F tox: -1; aSyn 5UTR inh: -2; IEC-6 tox: 102*; APP transl inh: 4; KLF5 inh: -3; IEC-6 tox confirm: -13

How did CCOc1ccc(S(=O)(=O)NCc2cccnc2)cc1NC(=O)c1ccccc1F do in these assays?
aSyn 5UTR inh: -43; IEC-6 tox: 33*; KLF5 inh: 26; IEC-6 tox confirm: 7

What do the screens show for `COc1ccccc1N1CCN(c2ccnc3cc(Cl)ccc23)CC1`?
aSyn 5UTR inh: 87*; IEC-6 tox: 65*; KLF5 inh: 42; IEC-6 tox confirm: 53*

How did O=C(Nc1sc2c(c1C(=O)c1ccccc1)CCCC2)c1cccnc1 do in these assays?
BaF3 parental: 5; Ba/F3 V617F tox: -1; aSyn 5UTR inh: 44; IEC-6 tox: -5; APP transl inh: 2; KLF5 inh: -19

What do the screens show for `COc1ccc(N2C(=O)CCC(C(=O)N3CCCCC3)C2c2ccc(F)cc2)cc1` (stereo unspecified)?
BaF3 parental: 2; Ba/F3 V617F tox: 6; aSyn 5UTR inh: 2; IEC-6 tox: -3; APP transl inh: -17; KLF5 inh: -55

What do the screens show for `CC(C)NC1=C(Cl)C(=O)c2ccccc2C1=O`?
BaF3 parental: 7; Ba/F3 V617F tox: 4; aSyn 5UTR inh: -91; IEC-6 tox: 44*; APP transl inh: -1; KLF5 inh: -52; IEC-6 tox confirm: 17

How did O=C1C(Cl)=C(NCc2cccnc2)C(=O)c2ccccc21 do in these assays?
aSyn 5UTR inh: -141; IEC-6 tox: 99*; KLF5 inh: 3; IEC-6 tox confirm: 57*

Results for CO/N=C/c1ccc(OC)c(Oc2nc(OC)cc(OC)n2)c1 ?
BaF3 parental: 10; Ba/F3 V617F tox: -1; aSyn 5UTR inh: 8; IEC-6 tox: 28*; APP transl inh: 66*; KLF5 inh: 14; IEC-6 tox confirm: 3

What do the screens show for `COc1cc2c(cc1OC)CN(C(=O)/C=C/c1cccs1)CC2`?
BaF3 parental: 63*; Ba/F3 V617F tox: 81*; aSyn 5UTR inh: 31; IEC-6 tox: 59*; KLF5 inh: 47; IEC-6 tox confirm: 52*

What do the screens show for `CC1=Nc2cc(C(=O)NCCN3CCOCC3)ccc2Sc2c(C)ccc(C)c21`?
aSyn 5UTR inh: 50; IEC-6 tox: 33*; KLF5 inh: 14; IEC-6 tox confirm: 32*

What do the screens show for `CCOC(=O)Cn1c(S(=O)(=O)Cc2cccc(F)c2)nc(-c2ccccc2)c1-c1ccccc1`?
BaF3 parental: 5; Ba/F3 V617F tox: 2; aSyn 5UTR inh: 50; IEC-6 tox: 23*; APP transl inh: 5; KLF5 inh: -28; IEC-6 tox confirm: 20

How did C=CCn1c(O)c(N=NC(=S)Nc2cccc(OC)c2)c2ccccc21 do in these assays?
BaF3 parental: 2; Ba/F3 V617F tox: -4; aSyn 5UTR inh: 50; IEC-6 tox: 8; APP transl inh: 35; KLF5 inh: -8

How did O=C(Nc1ccc(S(=O)(=O)N2CCCC2)cc1)Nc1ccc(F)cc1F do in these assays?
aSyn 5UTR inh: -4; IEC-6 tox: 2; KLF5 inh: -39

What do the screens show for `CCCCC(=O)NC(c1ccccc1)c1ccc2cccnc2c1O` (stereo unspecified)?
aSyn 5UTR inh: 68*; IEC-6 tox: 24*; KLF5 inh: 96*; IEC-6 tox confirm: 54*

Results for COc1cccc(C(=O)Nc2ccc3c(cc2=O)[C@@H](NC(C)=O)CCc2cc(OC)c(OC)c(OC)c2-3)c1 ?
aSyn 5UTR inh: -1; IEC-6 tox: 46*; KLF5 inh: -6; IEC-6 tox confirm: 39*

Results for CCCOc1ccc(CC(=O)NCCc2ccccc2)cc1OC ?
aSyn 5UTR inh: 19; IEC-6 tox: 4; KLF5 inh: -4

Results for Cc1cccc(Nc2nc(-c3ccncc3)cs2)c1 ?
BaF3 parental: 21; Ba/F3 V617F tox: -3; aSyn 5UTR inh: -61; IEC-6 tox: 65*; APP transl inh: -50; KLF5 inh: -42; IEC-6 tox confirm: 75*
